Several values for one entry are separate records, joined by “and”; a condition that tells them apart may be missing. Equal entries are not always repeated.
Experiments:
Assay in all cases: growth inhibition (% activity, log2 RLU normalised to DMSO / staurosporine); higher = more growth inhibition
Conditions in all cases: 33 µM
DIPGX29 = test system: DIPGX29 (H3.3 K27M diffuse intrinsic pontine glioma line)
In short: (§1)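 Approved drugs were tested in triplicate at a single final concentration of about 33 μM for 7 days at 37 °C, 5% CO2, on pHGG cell lines and H9-derived neural stem cells. Readout was CellTiter-Glo luminescence, log2-transformed and scaled per plate to % activity between solvent and positive control wells. The median over replicates gives the growth-inhibition value.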

DIPGX37 = test system: DIPGX37 (H3.3 K27M diffuse intrinsic pontine glioma line)
In short: as §1

DIPGX7 = test system: DIPGX7 (H3.3 K27M diffuse intrinsic pontine glioma line)
In short: as §1

DIPGX9 = test system: DIPGX9 (diffuse intrinsic pontine glioma line)
In short: as §1

HGGX39 = test system: HGGX39 (paediatric high-grade glioma line)
In short: as §1

HGGX6 = test system: HGGX6 (H3.3 G34R paediatric high-grade glioma line)
In short: as §1

HNSC = test system: HNSC
In short: as §1

SUDIPGIV = test system: SUDIPGIV (diffuse intrinsic pontine glioma line)
In short: as §1

SUDIPGVI = test system: SUDIPGVI (diffuse intrinsic pontine glioma line)
In short: as §1

SUDIPGXIII = test system: SUDIPGXIII (diffuse intrinsic pontine glioma line)
In short: as §1

| SMILES | growth inhibition (DIPGX29) | growth inhibition (DIPGX37) | growth inhibition (DIPGX7) | growth inhibition (DIPGX9) | growth inhibition (HGGX39) | growth inhibition (HGGX6) | growth inhibition (HNSC) | growth inhibition (SUDIPGIV) | growth inhibition (SUDIPGVI) | growth inhibition (SUDIPGXIII) |
| --- | --- | --- | --- | --- | --- | --- | --- | --- | --- | --- |
| CCc1ccc(CCOc2ccc(CC3SC(=O)NC3=O)cc2)nc1 (stereo not given) | -2.15% and 0.83% | -2.01% and 4.22% | -1.47% and 2.56% | -0.422% and 2.5% | -0.303% and 4.55% | 0.514% and 3.43% | -3.49% and 4.18% | -1.64% and 1.36% | -1.48% and 2.8% | -2.58% and 1.07% |
| CCC[C@@H]1C[C@@H](C(=O)N[C@@H]([C@H]2O[C@H](SC)[C@H](O)[C@@H](O)[C@H]2O)[C@@H](C)O)N(C)C1 | -2.47% | 0.84% | -0.347% | 0.338% | -0.628% | -0.292% | 0.119% | 0.1% | -1.6% | 0.849% |
| Cc1ccc(NC(=O)c2ccc(CN3CCN(C)CC3)cc2)cc1Nc1nc(-c2cccnc2)cs1 | 8.55% | 4.57% | 8.77% | 6.79% | 15.1% | 9.96% | 9.74% | 7.78% | 9.06% | 2.08% |
| CC(=O)Oc1ccc(C(c2ccc(OC(C)=O)cc2)c2ccccn2)cc1 | 2.78% | 3.71% | 5.33% | 8.29% | 20.8% | 3.52% | 4.99% | 18.7% | 3.8% | 5.98% |
| O=C(O)COCCN1CCN(C(c2ccccc2)c2ccc(Cl)cc2)CC1 (stereo not given) | 1.96% | 2.21% | 3.97% | 2.72% | 4.64% | 3.15% | 3.36% | -0.252% | 2.48% | 0.283% |
| O=C(CCCN1CCN(c2ccccn2)CC1)c1ccc(F)cc1 | 1.87% | 0.83% | 5.21% | 1.29% | 4.4% | 3.31% | 1.17% | 0.0159% | -3.95% | 2.26% |
| Cc1c(NC(=O)c2cccnc2)c(=O)n(-c2ccccc2)n1C | 2.04% | 3.56% | 2.88% | 1.83% | 2.64% | 2.09% | 2.9% | 1.6% | 5.52% | -1.54% |
| OCCN(CCO)c1nc(N2CCCCC2)c2nc(N(CCO)CCO)nc(N3CCCCC3)c2n1 | -2.31% | -0.429% | -1.26% | -0.332% | 2.38% | 1.04% | -0.178% | -1.52% | -2.93% | 1.36% |
| O=C(O)C(=O)O.[NH-]C1CCCCC1[NH-].[Pt+2] (stereo not given) | -0.101% | 2.05% | -0.541% | 7.2% | -0.76% | 1.66% | 1.98% | -1.88% | 0.474% | 1.07% |
| COC(=O)C1=C(C)NC(C)=C(C(=O)OCC(C)C)C1c1ccccc1[N+](=O)[O-] (stereo not given) | 1.94% | 1.14% | 0.789% | 2.65% | 5% | 3.46% | 5.72% | 0.591% | 3.16% | 2.06% |
| CC(=O)O[C@]1(C(C)=O)CC[C@H]2[C@@H]3C[C@H](C)C4=CC(=O)CC[C@]4(C)[C@H]3CC[C@@]21C | -3.25% | 0.463% | -0.594% | -0.287% | -4.12% | -0.715% | 31.3% | -4.85% | -6.53% | 4.79% |
| Nc1nc2c(ncn2COC(CO)CO)c(=O)[nH]1 | -0.593% | 2.32% | -1.01% | 1.05% | 1.32% | 1.03% | -1.32% | -0.797% | -0.103% | 1.94% |
| CCn1cc(C(=O)O)c(=O)c2cc(F)c(N3CCNCC3)nc21 | -0.406% | 0.315% | -0.279% | -2.11% | 0.108% | -1.99% | 2.46% | 0.478% | 0.763% | 0.429% |
| O=C(Nc1ccccc1)OCC(CN1CCCCC1)OC(=O)Nc1ccccc1 (stereo not given) | -1.04% | -3.49% | -0.617% | -1.45% | -2.3% | -1.35% | 9.66% | -3.64% | -7.72% | 1.16% |
| Cc1cc2c(s1)Nc1ccccc1N=C2N1CCN(C)CC1 | 1.66% | 3.63% | 1.48% | 2.04% | 4.5% | 0.504% | 3.31% | 3.12% | 3.75% | -0.29% |
| CN1c2cc(O)c(N=NC(N)=O)cc2CC1S(=O)(=O)O (stereo not given) | -0.566% | -0.439% | -0.368% | -0.808% | -0.659% | 0.668% | -5.18% | -0.34% | 0.422% | -12.4% |
| Nc1nc2[nH]cc(CCc3ccc(C(=O)N[C@@H](CCC(=O)O)C(=O)O)cc3)c2c(=O)[nH]1 | 1.3% | 1.02% | 2.83% | 0.403% | -0.372% | -2.22% | -0.517% | 2.12% | -1.22% | 1.32% |
| CCOC(=O)CC(=O)N1CCSC1COc1ccccc1OC (stereo not given) | 2.29% | 3.41% | 3.11% | 1.18% | 5.96% | 2.78% | 3.53% | 4.58% | 2.42% | -0.201% |
| COc1c2ccoc2cc2oc(=O)ccc12 | 0.175% | -0.379% | 0.232% | 1.51% | 1.71% | 2.12% | -1.02% | 0.44% | 0.394% | -0.028% |
| COc1ccc(-c2nc3ccc(C4=NNC(=O)CC4C)cc3[nH]2)cc1 (stereo not given) | 0.372% | 2.28% | 1.98% | 1.28% | 3.99% | 2.72% | 3% | 5.46% | -4.45% | 0.884% |
| CC(C)NCC(O)c1ccc(O)c(O)c1 (stereo not given) | -3.68% | -0.899% | -1.64% | -0.316% | -1.58% | 0.187% | -3.47% | -0.959% | -4.2% | -0.909% |
| Cc1cccc(C)c1NC(=O)C1CCCCN1C (stereo not given) | 0.788% | 0.607% | -0.12% | 0.0719% | 1.51% | 1.22% | -1.45% | -0.501% | 1.09% | 1.48% |

Reference: the supplement of paper PMC8253809
